# From PubChem BioAssay (NCI)
# About 83,000 compounds went through this panel and 20% of them were active in at least one assay; those are over-represented in the sample as a whole.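 Values shown are percent growth following 48 h exposure of cells in 96-well plates to a single concentration of compound; below 10 was considered active.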 A number with no mark means an inactive call. Active and inactive are the calls of the source.
# System: KM12 colon
# Experiment: NCI-60 one-dose screen, 48 h (100 = growth as untreated, 0 = no growth, -100 = all killed)
# Settings: 10 µM unless noted
row,Compound,growth
1,Cc1ccc(C(=O)Nc2ccc(-n3ccnc3)c(C(F)(F)F)c2)cc1C#Cc1cnc2cccnn12,21.9%
2,N/C(=N\c1nc2ccccc2s1)NC(=O)Nc1ccccc1F,22.6%
3,Cc1nc2sccn2c1-c1nnc(SCC(C)C)o1,98.1%
4,O=[N+]([O-])c1cccc(-c2nnc3c(/C=C/c4ccc(F)cc4)nc4ccccc4n23)c1,97.6%
5,C=CC(=O)N1CCN(c2ccc3nc4c(nc3c2C(F)(F)F)C(=O)c2ncccc2C4=O)CC1,9.15% (active)
6,CN1CCN(CCS(=O)(=O)Nc2cc(-c3ccc4ncnc(Nc5ccc(F)c(Cl)c5)c4c3)cnc2Cl)CC1,46.4%
7,COc1ccc(N=Nc2c(N)nn3c(-c4ccc(F)cc4)ccnc23)cc1,86.2%
8,O=C(N/N=C/c1c[nH]c2ccccc12)Nc1ccc(F)c(Cl)c1,-14.7% (active)
9,N#CCc1nnc(NC(=O)c2ccc(-n3c(=O)[nH]c4ccccc4c3=O)cc2)s1,121%
10,CCOc1ccc(-c2cc(-c3cc(C(C)C)c(O)cc3C)nn2-c2ccc(S(N)(=O)=O)cc2)cc1,7.96% (active)
11,CN1CCN(c2ccc3c4c(cccc24)C(=O)N(c2cccc(-c4nn(-c5ccccc5)cc4-c4nc5ccccc5s4)c2)C3=O)CC1,73.5%
12,O=C(Cn1c(-c2ccccc2)nc2ccccc21)N=Nc1c(O)[nH]c2ccc(Cl)cc12,32.2%
13,CCc1ccc(SC2c3cc(OC)ccc3Oc3nc(N)c(C#N)c(N)c32)cc1 (stereo unspecified),-17.7% (active)
14,CN(C)C(=O)c1cc(-c2ccc3ncnc(N4CCc5cc(F)c(Cl)cc54)c3c2)cnc1N,-58.3% (active)
15,CN1C(=O)C2(C(C#N)=C(c3ccc(Cl)cc3)Nc3c2c(-c2ccccc2)nn3-c2ccccc2)c2ccccc21 (stereo unspecified),94.9%
16,Cc1ccc2c(c1)/C(=C/C(=O)c1cc3ccccc3oc1=O)C(=O)N2,86.9%
17,N#CC1=C(c2cccs2)Nc2c(c(-c3ccccc3)nn2-c2ccccc2)C12C(=O)Nc1ccc(Cl)cc12 (stereo unspecified),15.3%
18,O=C(NC(=S)N1CCN(c2ncnc3c2cnn3-c2ccccc2)CC1)c1ccc(Br)cc1,92.5%
19,Nc1nnc(-c2cncc(Br)c2)c(-c2c[nH]c3ccc(Cl)cc23)n1,74.5%

row,Compound,growth
1,COc1ccc(C2=NN(C(=O)[C@H]3[C@@H](c4ccco4)c4sc(=O)[nH]c4S[C@@H]3C)C(c3ccc4ccccc4c3)C2)cc1 (stereo partly specified),33.9%
2,CCOc1ccc2[nH]c(=O)c(C(c3nnnn3CC3CCCO3)N3CCN(Cc4ccccc4)CC3)cc2c1 (stereo unspecified),101%
3,FC(F)(F)c1cc2c(Cl)ncnc2n1CCC1CCOCC1,64.3%
4,COc1cc(/C=C/C(=O)c2cnn(-c3cc(=O)[nH]c4ccc(C)cc34)c2C)cc(OC)c1OC,-41.8% (active)
5,O=C(N/N=C/c1c[nH]c2ccccc12)Nc1ccccc1Cl,-44.2% (active)
6,Nc1nn2c(-c3cc4ccccc4oc3=O)ccnc2c1N=Nc1ccccc1,92%
7,Cc1ccc(C(=O)Nc2cc(-c3ccncc3)cc(C(F)(F)F)c2)cc1C#Cc1cnc2cccnn12,36.2%
8,COc1ccc(C(=O)/C=C/c2ccc3c(c2)OCCO3)cc1S(N)(=O)=O,85.8%
9,FC(F)(F)c1cc2c(Cl)ncnc2n1CCN1CCCCC1,93.9%
10,COc1ccc2[nH]cc(-c3cc4nc(-c5cn(C)c6ncccc56)cc(N)n4n3)c2c1,-66.2% (active)
11,Nc1nc(-c2ccccc2)c(N=Nc2ccc(Cl)cc2Cl)s1,-70.8% (active)
12,COc1ccc(NC(=O)Cn2c(/C=C/c3ccc([N+](=O)[O-])cc3)nc3ccccc3c2=O)cc1,82.7%
13,C[C@@H]1[C@H]2C[C@@H](C[C@H]1NCc1nc3ccccc3n1C1CCCCCC1)C2(C)C,68.6%
14,COc1ccc(NC(=O)Cn2c(/C=C/c3cccc(Br)c3)nc3ccccc3c2=O)cc1,87.7%
15,Cc1ccc(-c2cc(C(=O)N=Nc3c(O)[nH]c4ccc(F)cc34)c3ccccc3n2)cc1,51.2%
16,CCOC(=O)c1ccc(NC(=S)NC(=O)c2ccc(NC(=O)C(C)C)cc2OC)cc1,30.2%
17,CCCSc1nnc(-c2c(C)nc3sccn23)o1,96.2%
18,Cc1ccc(N=Nc2c(N)nn3c(-c4cc5ccccc5oc4=O)ccnc23)cc1,31.3%
19,O=C(N/N=C/c1ccc(Cl)o1)c1[nH]c2ccc(Br)cc2c1-c1ccccc1,2.65% (active)

# System: MDA-MB-468 breast
# Experiment: as above
# Settings: 10 µM unless noted
row,Compound,growth
1,Cc1ccc(C(=O)Nc2ccc(-n3ccnc3)c(C(F)(F)F)c2)cc1C#Cc1cnc2cccnn12,-1.47% (active)
2,N/C(=N\c1nc2ccccc2s1)NC(=O)Nc1ccccc1F,-12.3% (active)
3,Cc1nc2sccn2c1-c1nnc(SCC(C)C)o1,4.49% (active)
4,O=[N+]([O-])c1cccc(-c2nnc3c(/C=C/c4ccc(F)cc4)nc4ccccc4n23)c1,0.494% (active)
5,C=CC(=O)N1CCN(c2ccc3nc4c(nc3c2C(F)(F)F)C(=O)c2ncccc2C4=O)CC1,-69.3% (active)
6,CN1CCN(CCS(=O)(=O)Nc2cc(-c3ccc4ncnc(Nc5ccc(F)c(Cl)c5)c4c3)cnc2Cl)CC1,-75.1% (active)
7,COc1ccc(N=Nc2c(N)nn3c(-c4ccc(F)cc4)ccnc23)cc1,44.2%
8,O=C(N/N=C/c1c[nH]c2ccccc12)Nc1ccc(F)c(Cl)c1,-1.93% (active)
9,N#CCc1nnc(NC(=O)c2ccc(-n3c(=O)[nH]c4ccccc4c3=O)cc2)s1,121%
10,CCOc1ccc(-c2cc(-c3cc(C(C)C)c(O)cc3C)nn2-c2ccc(S(N)(=O)=O)cc2)cc1,-16.5% (active)
11,CN1CCN(c2ccc3c4c(cccc24)C(=O)N(c2cccc(-c4nn(-c5ccccc5)cc4-c4nc5ccccc5s4)c2)C3=O)CC1,94.1%
12,O=C(Cn1c(-c2ccccc2)nc2ccccc21)N=Nc1c(O)[nH]c2ccc(Cl)cc12,-18.9% (active)
13,CCc1ccc(SC2c3cc(OC)ccc3Oc3nc(N)c(C#N)c(N)c32)cc1 (stereo unspecified),-78.8% (active)
14,CN(C)C(=O)c1cc(-c2ccc3ncnc(N4CCc5cc(F)c(Cl)cc54)c3c2)cnc1N,-80.4% (active)
15,CN1C(=O)C2(C(C#N)=C(c3ccc(Cl)cc3)Nc3c2c(-c2ccccc2)nn3-c2ccccc2)c2ccccc21 (stereo unspecified),95.4%
16,Cc1ccc2c(c1)/C(=C/C(=O)c1cc3ccccc3oc1=O)C(=O)N2,-69.3% (active)
17,N#CC1=C(c2cccs2)Nc2c(c(-c3ccccc3)nn2-c2ccccc2)C12C(=O)Nc1ccc(Cl)cc12 (stereo unspecified),-22.1% (active)
18,O=C(NC(=S)N1CCN(c2ncnc3c2cnn3-c2ccccc2)CC1)c1ccc(Br)cc1,78%
19,Nc1nnc(-c2cncc(Br)c2)c(-c2c[nH]c3ccc(Cl)cc23)n1,59.4%

row,Compound,growth
1,COc1ccc(C2=NN(C(=O)[C@H]3[C@@H](c4ccco4)c4sc(=O)[nH]c4S[C@@H]3C)C(c3ccc4ccccc4c3)C2)cc1 (stereo partly specified),-14.6% (active)
2,CCOc1ccc2[nH]c(=O)c(C(c3nnnn3CC3CCCO3)N3CCN(Cc4ccccc4)CC3)cc2c1 (stereo unspecified),72.4%
3,FC(F)(F)c1cc2c(Cl)ncnc2n1CCC1CCOCC1,-82.9% (active)
4,COc1cc(/C=C/C(=O)c2cnn(-c3cc(=O)[nH]c4ccc(C)cc34)c2C)cc(OC)c1OC,-77.3% (active)
5,O=C(N/N=C/c1c[nH]c2ccccc12)Nc1ccccc1Cl,-21.3% (active)
6,Nc1nn2c(-c3cc4ccccc4oc3=O)ccnc2c1N=Nc1ccccc1,78.3%
7,Cc1ccc(C(=O)Nc2cc(-c3ccncc3)cc(C(F)(F)F)c2)cc1C#Cc1cnc2cccnn12,92.7%
8,COc1ccc(C(=O)/C=C/c2ccc3c(c2)OCCO3)cc1S(N)(=O)=O,80.7%
9,FC(F)(F)c1cc2c(Cl)ncnc2n1CCN1CCCCC1,-10.6% (active)
10,COc1ccc2[nH]cc(-c3cc4nc(-c5cn(C)c6ncccc56)cc(N)n4n3)c2c1,-75.9% (active)
11,Nc1nc(-c2ccccc2)c(N=Nc2ccc(Cl)cc2Cl)s1,-63.3% (active)
12,COc1ccc(NC(=O)Cn2c(/C=C/c3ccc([N+](=O)[O-])cc3)nc3ccccc3c2=O)cc1,52%
13,C[C@@H]1[C@H]2C[C@@H](C[C@H]1NCc1nc3ccccc3n1C1CCCCCC1)C2(C)C,2.05% (active)
14,COc1ccc(NC(=O)Cn2c(/C=C/c3cccc(Br)c3)nc3ccccc3c2=O)cc1,77.6%
15,Cc1ccc(-c2cc(C(=O)N=Nc3c(O)[nH]c4ccc(F)cc34)c3ccccc3n2)cc1,31.1%
16,CCOC(=O)c1ccc(NC(=S)NC(=O)c2ccc(NC(=O)C(C)C)cc2OC)cc1,3.97% (active)
17,CCCSc1nnc(-c2c(C)nc3sccn23)o1,-22.9% (active)
18,Cc1ccc(N=Nc2c(N)nn3c(-c4cc5ccccc5oc4=O)ccnc23)cc1,14.9%
19,O=C(N/N=C/c1ccc(Cl)o1)c1[nH]c2ccc(Br)cc2c1-c1ccccc1,-9.32% (active)
